# Measurements taken from PubChem BioAssay (NCI).
# This is part of a sample that, as a whole, favours compounds with a hit. Of some 83,000 tested, about 20% had one in any assay.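 Results are percent growth after 48 hours of single-concentration exposure. 100 means growth as in untreated cells, lower positive values show inhibition; negative values down to -100 show cell death.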 Values without a mark were called inactive. Activity calls are given as the source filed them. The calls were made as follows: active = growth percent below 10; inactive = the rest.
# Tests used:
# Test in all cases: NCI-60 one-dose screen, 48 h (100 = growth as untreated, 0 = no growth, -100 = all killed)
# Conditions in all cases: 10 µM unless noted
# NCI-H23 lung = test system: NCI-H23 lung
# NCI-H226 lung = test system: NCI-H226 lung
# NCI-H322M lung = test system: NCI-H322M lung
# HOP-62 NSCLC = test system: HOP-62 NSCLC
# NCI-H460 lung = test system: NCI-H460 lung
# HOP-92 NSCLC = test system: HOP-92 NSCLC
# NCI-H522 lung = test system: NCI-H522 lung
# A549/ATCC NSCLC = test system: A549/ATCC NSCLC
# 786-0 renal = test system: 786-0 renal
# COLO 205 colon = test system: COLO 205 colon
# DU-145 prostate = test system: DU-145 prostate
# K-562 leukemia = test system: K-562 leukemia
# MALME-3M melanoma = test system: MALME-3M melanoma
# MDA-MB-231 breast = test system: MDA-MB-231 breast
# RXF 393 renal = test system: RXF 393 renal
# SF-268 CNS = test system: SF-268 CNS
# SF-295 CNS = test system: SF-295 CNS
# SF-539 CNS = test system: SF-539 CNS
# UACC-257 melanoma = test system: UACC-257 melanoma
# M14 melanoma = test system: M14 melanoma
Compound,growth (NCI-H23 lung),growth (NCI-H226 lung),growth (NCI-H322M lung),growth (HOP-62 NSCLC),growth (NCI-H460 lung),growth (HOP-92 NSCLC),growth (NCI-H522 lung),growth (A549/ATCC NSCLC),growth (786-0 renal),growth (COLO 205 colon),growth (DU-145 prostate),growth (K-562 leukemia),growth (MALME-3M melanoma),growth (MDA-MB-231 breast),growth (RXF 393 renal),growth (SF-268 CNS),growth (SF-295 CNS),growth (SF-539 CNS),growth (UACC-257 melanoma),growth (M14 melanoma)
CC1(C)NCCC[C@]2(C)[C@H]3C=CC4=C5C[C@](C)(CO)CC[C@]5(C)CC[C@@]4(C)[C@]3(C)CC[C@@H]12,-84.9% [100 µM] (active),-59.1% [100 µM] (active),-99.7% [100 µM] (active),-74.5% [100 µM] (active),-81.6% [100 µM] (active),-76.4% [100 µM] (active),-75.6% [100 µM] (active),-66.5% [100 µM] (active),-72% [100 µM] (active),-55.9% [100 µM] (active),-89.5% [100 µM] (active),-25.4% [100 µM] (active),-82.6% [100 µM] (active),-94% [100 µM] (active),-70.4% [100 µM] (active),-69.9% [100 µM] (active),-90.1% [100 µM] (active),-93.3% [100 µM] (active),-80.5% [100 µM] (active),-82.1% [100 µM] (active)
Cc1cc(C)c(S(=O)(=O)/N=c2/n(-c3ccccc3)nc3n2CCN3C2=NCCN2)c(C)c1,86.7%,89%,87.1%,86.8%,71.8%,63.9%,103%,79.9%,89.1%,-28.9% (active),98%,38.9%,50.7%,67.7%,54.9%,81.4%,95.8%,88.8%,92%,98.9%
O=C(O)CC1CCCCC1c1ccccc1 (stereo not given),111%,98.7%,103%,112%,119%,99.8%,90.1%,106%,103%,113%,117%,109%,112%,116%,106%,109%,100%,91.9%,112%,97.2%
CC(=O)O.CC(=O)O.O.[Fe],106%,101%,111%,103%,107%,99.8%,90%,99.1%,112%,101%,105%,139%,91.5%,99.2%,110%,95.1%,127%,103%,103%,106%
CN(C)c1cc(NN=C(c2ccc(O)cc2)c2ccc(O)cc2)c([N+](=O)[O-])cc1[N+](=O)[O-],41%,98.7%,117%,58%,30.4%,73%,1.73% (active),13.2%,16.7%,89.5%,96.8%,118%,153%,81.8%,0.652% (active),81.5%,79.3%,74.9%,25.1%,48.2%
O=C(OCc1ccc2c(Cl)cc(Cl)c(O)c2n1)N1CCN(C(=O)c2cc3cc(F)ccc3[nH]2)CC1,26.3%,2.12% (active),33.5%,6.32% (active),1.07% (active),39.2%,-19.1% (active),13.6%,79.2%,85.7%,-10.4% (active),13.3%,38.2%,28.2%,16.4%,31.1%,25.1%,-20.1% (active),25.1%,7.85% (active)
CC(=O)n1cc(C=O)c2ccccc21,94.4%,91.1%,105%,103%,112%,94.8%,91.3%,89.4%,101%,104%,104%,87.3%,102%,113%,113%,102%,101%,104%,94.7%,102%
